# MT1-MMP txn act: MT1-MMP promoter transcription activation | HT1080 MT1-MMP promoter luciferase reporter, luminescence, overnight; active compounds read high | activation factor at 10 µM | hit rate 0.16% among 86,000;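 active = activation factor of at least 2 for MT1-MMP transcription at 10 µM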
# ERa SRC1 pot: enhances coactivator binding to human estrogen receptor alpha | hit rate 1.3% among 86,000 | coactivator binding (% of control), % at 25.6 µM | TR-FRET ERalpha-LBD/SRC-Cy5 coactivator binding, 2 h; 100 = basal binding, no effect; in the data active = activity above about 200%;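 also: binding measured in presence of low estradiol as agonist stimulus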
# hDAT+cocaine: modulates human dopamine transporter uptake under cocaine; LLC-PK1 hDAT cells, [14C]-dopamine uptake with cocaine IC80; actives deviate in either direction; B-score at 10 µM; hit rate 1.3% among 110,000;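 active = Z score or B-score, a plate-position-corrected score, falls beyond the plate's 99.7% confidence bounds, in either direction; inactive = both scores lie inside the 99.7% bounds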
# Target sequence (Q01959 whole entry, looked up): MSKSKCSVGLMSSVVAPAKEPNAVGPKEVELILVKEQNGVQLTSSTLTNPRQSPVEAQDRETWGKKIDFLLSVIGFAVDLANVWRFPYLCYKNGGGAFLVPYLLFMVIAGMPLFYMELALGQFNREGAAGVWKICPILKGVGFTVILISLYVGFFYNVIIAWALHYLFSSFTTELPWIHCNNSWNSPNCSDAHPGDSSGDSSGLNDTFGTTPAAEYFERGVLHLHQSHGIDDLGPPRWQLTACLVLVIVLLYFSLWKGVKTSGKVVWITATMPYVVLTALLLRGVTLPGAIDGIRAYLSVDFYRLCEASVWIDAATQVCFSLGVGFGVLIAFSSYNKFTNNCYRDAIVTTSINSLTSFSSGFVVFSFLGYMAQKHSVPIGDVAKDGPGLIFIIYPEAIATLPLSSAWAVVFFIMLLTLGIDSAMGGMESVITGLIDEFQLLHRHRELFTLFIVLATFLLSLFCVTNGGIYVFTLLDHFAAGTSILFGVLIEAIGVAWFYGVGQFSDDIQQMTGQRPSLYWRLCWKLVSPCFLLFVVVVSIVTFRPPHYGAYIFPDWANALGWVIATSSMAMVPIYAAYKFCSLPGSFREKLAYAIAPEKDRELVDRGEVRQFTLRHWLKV
# ERa coact inh: ER-alpha (human) coactivator binding inhibition | P03372 | TR-FRET ER-alpha LBD / SRC-1 peptide, estradiol-bound | inhibition, % at 25.6 µM | hit rate 1.7% among 86,000 | AID 629; in the data active = inhibition above about 50%
# ERb SRC1 inh: blocks coactivator binding to human estrogen receptor beta; AID 633; Q92731; hit rate 1.3% among 86,000; TR-FRET ER-beta LBD / SRC1-Cy5 peptide binding; receptor agonist-loaded with 1 µM estradiol; inhibition, % at 25.6 µM;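 active = compounds whose percent inhibition of the receptor-coactivator binding signal exceeds about 50% in the single-dose screen, limit read from the data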
# A number is an active result; – = inactive; · = no result given; [ ] = another dose, or the depositor's remark. Compounds with a hit are over-represented: about 3.8% of the library has one in this group of screens.
SMILES,MT1-MMP txn act,ERa SRC1 pot,hDAT+cocaine,ERa coact inh,ERb SRC1 inh
CCOCCN1CCN(c2c(C)c(C)nc3cc(-c4cc(OC)cc(OC)c4)nn23)CC1,–,–,2.5,–,–
CCOC(=O)c1cnn(-c2ccccc2)c1N,–,–,–,–,–
CCOC(=O)c1ccc(OC(=O)CCCCCN=C(N)N)cc1,·,·,–,·,·
CCOC(=O)N1CCC(Nc2c(N3CCN(c4cccc(C(F)(F)F)c4)CC3)c(=O)c2=O)CC1,–,–,–,–,63[fluorescence artefact?]
O=C1Nc2ccccc2CCC1Sc1nnc(-c2ccc(Cl)cc2)s1 (stereo not drawn),2.1,–,–,–,–
CN1CCc2c(sc3c2C(=O)NC(/C=C/c2ccco2)N3)C1 (stereo not drawn),–,–,–,–,54[fluorescence artefact?]
O=C(NCc1ccccc1)c1onc(CSc2ccc(F)c(F)c2)c1C(=O)NCc1ccccc1,·,·,–,·,·
Cc1ccc(-c2nc3cccnc3o2)cc1NC(=O)COc1ccc(Cl)cc1C,–,210[fluorescence artefact?],–,–,–
Cn1c(=O)c2c(ncn2CCCNC2=CC(C)(C)CC(=O)C2)n(C)c1=O,–,–,–,–,52
CCOC(=O)C1CCN(C(=O)Nc2ccc3nc(-c4ccco4)c(-c4ccco4)nc3c2)CC1,–,–,–,96[fluorescence artefact?],95[fluorescence artefact?]
C=C1CCN([C@@H](C)C(=O)NCCCCCC)S(=O)(=O)c2ccccc21,·,·,–,·,·
Cc1nnc2sc(-c3cccc(NC(=O)c4ccc(-c5cccc(Cl)c5)o4)c3)nn12,–,–,·,–,–
CN1Cc2cc(C(=O)c3cc(Cl)cc(CSc4ncccn4)c3O)cnc2NC1=O,–,–,–,56,–
COc1ccc(Nc2oc(-c3ccc(Cl)cc3)nc2C#N)cc1,2.2,–,–,–,–
O=C(NCCc1ccccc1)c1ccc(=O)oc1,–,–,–,–,–
COCCNC(=O)[C@@]1(Cc2ccccc2)C=C[C@@H](C)N1C(C)=O,–,·,–,·,·
Cc1nn(CCC#N)c(NC(=O)c2ccc(Cl)cc2)c1P(=O)(Nc1ccc([N+](=O)[O-])cc1)N1CCOCC1 (stereo not drawn),–,–,-5.6,–,–
O=C(CCN1C(=O)c2ccccc2C1=O)Nc1ccc(F)cc1F,·,–,–,–,–
NC(=O)[C@@H]1CCCNc2c(I)cc([N+](=O)[O-])cc2C(=O)N[C@@H](CO)C(=O)NCC(=O)N1,·,·,–,·,·
COc1ccc(C)cc1NC(=O)c1cnc2n(c1=O)CCS2,–,–,–,–,–
O=S(=O)(NC12CC3CC(CC(C3)C1)C2)c1ccc(F)cc1,–,–,–,–,–
O=C(Nc1ccccc1)[C@@H]1CC=C[C@@H]2CCN(Cc3ccc(Cl)c(Cl)c3)C(=O)[C@@H]21,·,·,–,·,·
CCOc1ccc(-n2nc3ccc(NC(=O)c4ccc5c(c4)OCCO5)cc3n2)cc1,–,–,–,–,–
COc1ccc(CCNS(=O)(=O)c2ccc(S(=O)(=O)N3CCCC3)cc2)cc1OC,–,–,–,–,88[fluorescence artefact?]
CCc1ccc(C(=O)CSc2n[nH]c(-c3ccncc3)n2)cc1,–,–,–,–,–
SMILES,MT1-MMP txn act,ERa SRC1 pot,hDAT+cocaine,ERa coact inh,ERb SRC1 inh
CC(=O)Nc1ccc(N2CCN(C(C)=O)CC2)cc1,–,–,–,–,63
Cc1cc2cc(CNC(=O)c3ccc(Br)o3)ccc2n1C,·,–,–,74.0[fluorescence artefact?],–
COc1ccc(S(=O)(=O)Cc2ccc(C(=O)N3CCc4ccccc4C3)o2)cc1,–,–,2.42,–,–
O=S(=O)(O)c1nc2ccccc2n1Cc1ccccc1,–,–,·,–,63
CC(C)(C)CN1C(N)=NC[C@@H]1Cc1ccccc1,·,·,-2.7,·,·
CCn1nnc(-c2ccccc2NC(=O)c2cnccn2)n1,–,–,–,–,–
COc1cc(OC)c(C(=O)CCCN2CCCC2)c(OC)c1,·,·,–,·,·
COc1cc(/C=C2/C(=N)N3C=CSC3=NC2=O)ccc1OCCCOc1ccccc1C,–,–,–,71,72[fluorescence artefact?]
CC(=O)c1cccc(NC(=O)CSc2nnc(-c3ccc(S(=O)(=O)N4CCCC4)cc3)o2)c1,–,261.3,–,–,–
COc1ccc(NC(=O)CSc2nnc(C3CC3)n2-c2ccccc2)cc1,–,–,–,–,–
NCCCC[C@H]1CNC(=O)C(=O)N1CCc1cccc(F)c1,·,·,–,·,·
O=C(Nc1nc(-c2ccc(S(=O)(=O)N3CCCCCC3)cc2)cs1)c1cccs1,–,570.5[fluorescence artefact?],–,–,–
CCOc1ccccc1NC(=O)C1CCCN(S(=O)(=O)c2cccc3cccnc23)C1 (stereo not drawn),·,–,–,–,–
Cn1cc(NC(=O)c2cc(NC(=O)c3cc(NC=O)cn3C)cn2C)cc1C(=O)NCCC(=N)N,–,–,–,61,71
CCCCn1c2nc3ccccc3nc2c2c(=O)n(CCC(C)C)cnc21,–,–,–,–,–
CCCCN1CC[C@H]2C=CC[C@@H](C(=O)Nc3nccs3)[C@H]2C1=O,·,·,–,·,·
CCC(C)C(NC(=O)c1ccccc1NC(=O)c1ccc(OC)cc1)C(=O)NCc1ccco1 (stereo not drawn),–,–,–,67.5[fluorescence artefact?],–
O=C(/C=C/c1ccccc1)NC(NC(=S)Nc1ccc(Cl)cc1)C(Cl)(Cl)Cl (stereo not drawn),·,·,-2.76,·,·
CCC(=O)Nc1cccc(NC(=S)NC(=O)c2ccccc2Cl)c1,·,·,2.7,·,·
CCN(CC)c1ccc(NC(=O)COC(=O)c2ccc3ccccc3n2)cc1,–,–,–,–,–
CNC(=O)[C@]1(C)C[C@H]1[C@H](NC(=O)[C@]1(C)C[C@H]1[C@H](NC(=O)[C@]1(C)C[C@H]1[C@H](NC(=O)[C@]1(C)C[C@H]1[C@H](NC(=O)OCc1ccccc1)c1ccccc1)c1ccccc1)c1ccccc1)c1ccccc1,–,·,·,·,·
C=CCn1c(SCc2cc(=O)n3ccsc3n2)nnc1C1CCCCC1,–,–,–,81.5[fluorescence artefact?],55.5[fluorescence artefact?]
O=C(c1nn(Cc2ccccc2)c(=O)c2ccccc12)N1CCN(C/C=C/c2ccccc2)CC1,–,–,4.05,–,–
O=C(CSc1nnc(C2CC2)n1Cc1ccccc1)NCc1ccccc1,–,–,·,–,–
O=S(=O)(Nc1ncnc2sc3c(c12)CCC3)c1ccc(Cl)s1,–,–,-2.39,–,–
SMILES,MT1-MMP txn act,ERa SRC1 pot,hDAT+cocaine,ERa coact inh,ERb SRC1 inh
O=C1CC(C(=O)Nc2ccc(C(=O)N3CCOCC3)cc2)C2(CCCCC2)O1 (stereo not drawn),–,–,–,56[fluorescence artefact?],–
Cc1cc(NC(=O)CSc2nc3ccc(Cl)cc3[nH]2)no1,–,–,–,–,–
Cc1cccc(S(=O)(=O)c2c(N)n(/N=C/c3ccco3)c3nc4ccccc4nc23)c1,–,253,–,–,–
CCOCCCNC(=O)COc1ccc(OC)cc1,–,–,·,–,–
COCCN(Cc1cc2ccc(C)cc2n2nnnc12)Cc1nnnn1C(C)(C)C,–,–,–,–,–
Cc1ccc(NC(=O)c2nc[nH]c2C(=O)NCC(=O)OC(C)(C)C)cc1,·,·,–,·,·
O=C1N[C@@H](Cc2cn(S(=O)(=O)c3ccc(F)cc3)c3ccccc23)C(=O)N[C@H]1Cc1ccccc1,·,·,–,·,·
COc1ccc(NC(=O)CSc2nnc(-c3ccoc3C)n2CCc2ccccc2)cc1,–,–,4.22,–,–
CCn1c(NCc2cccs2)nc2ccccc21,–,–,–,67[fluorescence artefact?],–
Cc1cc(C)cc(C(=O)N(NC(=O)Nc2ccc(Cl)cc2)C(C)(C)C)c1,·,·,–,·,·
Clc1cccc(-c2nnc3sc(-c4ccc5c(c4)OCO5)nn23)c1,–,–,·,55,–
O=C(Nc1ccc(NC(=S)NC(=O)c2ccccc2Cl)cc1)c1cccc(Cl)c1,·,·,–,·,·
O=C1NN(c2ccccc2)C(=O)/C1=C\c1cccc(OC(=O)c2cccs2)c1,–,–,–,–,–
CCOC(=O)C1=C(c2ccccc2)OC(N)=C(C#N)C1c1cccs1 (stereo not drawn),·,·,–,·,·

# High-throughput results from PubChem BioAssay.
